From PubChem BioAssay
In the library only some 1.8% were active in any assay of this set; here they are far more common.
Fam108B counter: counter-screen for RBBP9 inhibitors: inhibitors of mouse Fam108B. recombinant Fam108B, FP-Rh probe fluorescence polarization. inhibition, % at 9.51 µM. actives 0.33% (n = 300,000). AID 1947;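 active = inhibition above the screen mean inhibition plus 3 SD, computed separately per campaign, cut at about 18% in these data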;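 note: inhibitors lower polarization as less probe binds the enzyme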
GSTO1 counter: GSTO1 inhibition, counter-screen for RBBP9 inhibitors; recombinant GSTO1, activity-based probe fluorescence polarization; inhibition, % at 5.96 µM; actives 1.1% (n = 300,000); P78417; AID 1974;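 active = inhibition above the campaign mean inhibition plus 3 SD, cut at about 35% in these data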;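 note: 0% = GSTO1-1 with DMSO and 100% = wells lacking GSTO1-1 enzyme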
Target sequence (P78417 whole entry, looked up): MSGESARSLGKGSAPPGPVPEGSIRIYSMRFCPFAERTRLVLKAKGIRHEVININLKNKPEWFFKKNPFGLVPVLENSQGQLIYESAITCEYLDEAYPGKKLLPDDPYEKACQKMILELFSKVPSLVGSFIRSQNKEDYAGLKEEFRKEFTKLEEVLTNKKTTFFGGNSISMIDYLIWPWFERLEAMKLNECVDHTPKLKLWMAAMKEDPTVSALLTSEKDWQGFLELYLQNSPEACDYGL
PAD4 inh: inhibitors of human PAD4 | Q9UM07 | recombinant PAD4, RCA probe fluorescence polarization | inhibition, % at 6.36 µM | actives 0.41% (n = 330,000) | AID 485272;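 active = percent inhibition above a cutoff equal to the mean of all tested compounds plus 3 SD, cut at about 15% in these data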;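 note: 0% = PAD4 with RCA probe and DMSO and 100% = probe without PAD4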
LYPLA1 counter: LYPLA1 (human) inhibition in PME1 counter-screen; AID 2174; inhibition, % at 5.9 µM; O75608; recombinant LYPLA1, FP-Rh probe fluorescence polarization; actives 0.16% (n = 320,000);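 active = inhibition above the mean of all tested compounds plus 3 SD, set per campaign, cut at about 14% in these data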;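 note: inhibitors block serine hydrolase probe labeling of LYPLA1 so polarization falls; 0% = enzyme with DMSO and 100% = wells lacking LYPLA1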
Target sequence (O75608 whole entry, looked up): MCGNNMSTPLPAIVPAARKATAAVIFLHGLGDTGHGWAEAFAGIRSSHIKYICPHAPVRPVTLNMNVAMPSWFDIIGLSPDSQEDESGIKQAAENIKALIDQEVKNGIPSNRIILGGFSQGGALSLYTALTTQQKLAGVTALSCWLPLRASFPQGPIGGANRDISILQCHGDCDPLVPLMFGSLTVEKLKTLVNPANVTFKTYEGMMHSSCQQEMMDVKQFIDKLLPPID
PME-1 inh: blocks human protein phosphatase methylesterase 1. actives 0.53% (n = 320,000). inhibition, % at 5.9 µM. recombinant PME-1, FP-Rh probe fluorescence polarization. AID 2130. Q9Y570;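 active = inhibition above the campaign mean of all compounds plus 3 SD, cut at about 26% in these data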;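 note: competitive labeling of PME-1 active site by serine hydrolase directed probe; 0% = PME-1 with DMSO and 100% = wells lacking PME-1 enzyme; inhibitors block probe labeling so polarization falls and inhibition rises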
LYPLA2 counter: counter-screen for PME1 inhibitors: inhibitors of human LYPLA2; actives 0.38% (n = 320,000); inhibition, % at 5.9 µM; recombinant LYPLA2, FP-Rh probe fluorescence polarization; O95372;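 active = inhibition above the screen-wide mean plus 3 SD, limit set per campaign, cut at about 26% in these data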;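 note: 0% = LYPLA2 with DMSO and 100% = wells lacking LYPLA2 enzyme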
Target sequence (O95372 whole entry, looked up): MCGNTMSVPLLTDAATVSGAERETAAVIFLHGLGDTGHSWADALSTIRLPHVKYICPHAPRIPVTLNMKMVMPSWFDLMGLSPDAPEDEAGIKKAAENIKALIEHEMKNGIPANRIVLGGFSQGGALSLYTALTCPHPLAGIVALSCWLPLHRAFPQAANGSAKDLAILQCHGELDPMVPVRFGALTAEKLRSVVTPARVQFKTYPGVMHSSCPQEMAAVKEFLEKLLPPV
PAD4 confirm: confirmation of human PAD4 inhibitors; shares compounds with PAD4 inh; recombinant PAD4, RCA probe fluorescence polarization; inhibition, % at 6.36 µM; actives 28% (n = 1,200); AID 488796;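 active = mean inhibition across replicates above the hit cutoff set by the earlier primary screen, cut at about 15% in these data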;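 note: inhibitors block active-site labeling by the probe so polarization falls; 0% = PAD4 with probe and DMSO and 100% = probe without PAD4 enzyme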
Starred values were filed as active, the others as inactive; / = no result given; + = active, no number.

SMILES	Fam108B counter	GSTO1 counter	PAD4 inh	LYPLA1 counter	PME-1 inh	LYPLA2 counter	PAD4 confirm
Cc1ccc2nc(SCC(=O)Nc3cccc(S(=O)(=O)NC4=NCCCCC4)c3)[nH]c2c1	3.1	13.0	-0.4	0.0	-4.3	2.6	/
O=C1[C@H]2[C@@H](c3ccc(F)cc3)N3C(=O)N(c4ccccc4)C(=O)[C@@]3(Cc3ccc(Cl)cc3)[C@H]2C(=O)N1C1CCCCC1	-10.3	3.1	21.5*	-5.9	-11.6	-8.9	2.4
c1ccc(-c2csc(Cc3nnc4n3CCCCC4)n2)cc1	-0.9	2.0	0.1	2.6	-3.3	2.3	/
CCN(CC)CCN(C(=O)c1ccc2ncsc2c1)c1nc2cc3c(cc2s1)OCO3	6.4	-3.1	22.2*	-4.5	1.4	-3.4	5.4
Cn1c(O)c(C=Nc2ccc(Br)cc2)sc1=O	-0.1	-5.4	-3.5	3.7	4.3	12.8	/
O=C1CSC2(C(=O)N3CCCc4cccc2c43)N1c1cccc(C(F)(F)F)c1 (stereo not given)	1.2	-3.1	18.0*	0.7	-1.2	6.5	8.1
c1ccc(C[n+]2csc3ccccc32)cc1	-1.5	10.6	23.4*	2.5	2.8	0.0	33.9*
O=C(CCN1C(=O)c2cccc3cccc(c23)C1=O)N1CCOCC1	5.9	4.7	-1.1	1.7	-3.3	3.3	/
Cc1cccc2c1N(C(=O)CN1C(=O)c3ccccc3C1=O)C(C)(C)c1ssc(=S)c1-2	1.9	4.6	26.8*	0.2	7.7	0.5	39.8*
CCc1nnc(N/N=C/c2c(C)[nH]c3ccccc23)n1N	-3.5	52.3*	30.4*	0.7	4.5	-2.3	6.6
COc1ccc(C)cc1Nc1n[n+](C)c(-c2c3ccccc3cc3ccccc23)s1	-4.2	7.5	51.1*	0.7	1.3	-1.3	9.8
COC(=O)c1cccc(NC(=O)CSc2nc(O)c(-c3ccccc3)c(=O)[nH]2)c1	-7.9	8.1	17.6*	3.1	-6.5	-6.4	20.3*
CN(CC1CCOCC1)C(=O)CC1C(=O)NCCN1Cc1ccc(F)c(F)c1 (stereo not given)	0.6	0.1	-5.0	-1.1	0.1	-1.9	/
COc1ccc(C(=O)Nc2cccc([N+](=O)[O-])c2)cc1Br	-4.3	-4.5	-10.4	0.1	-3.9	7.1	/
Cc1nn(-c2ccccc2)c(N2CCCC2)c1/C=N/NC(=O)c1cc(-c2ccccc2)nc2ccccc12	-6.1	-7.2	0.9	-8.1	-3.0	-2.2	/
CC(NS(=O)(=O)c1ccccc1Cl)C1CC2CCC1C2 (stereo not given)	-1.4	0.3	1.4	0.9	9.1	3.3	/
Cc1nc2sc(C(c3cccc(F)c3)N3CCOCC3)c(O)n2n1 (stereo not given)	-2.4	-4.7	2.9	2.4	1.4	8.2	/
Cc1cccc(CNc2ccc(S(=O)(=O)N3CCCCC3)cc2)c1	/	/	1.2	-3.1	-2.0	-8.0	/
O=C1CCN(Cc2ccccc2)CCN1[C@H](COc1ccccc1)Cc1ccccc1	0.8	5.2	-3.6	1.0	4.4	-1.2	/
N#CC1=C(N)Oc2n[nH]c(-c3cccs3)c2C1c1ccsc1 (stereo not given)	3.8	20.7	17.4*	-3.5	6.2	-1.6	-9.8
Cc1ccc(N2C(=O)C3ON(c4ccccc4)C(c4ccncc4)C3C2=O)cc1 (stereo not given)	3.6	-0.7	0.4	3.2	6.4	7.0	/
CCCC(=O)N(c1ccc2oc(=O)sc2c1)S(=O)(=O)c1cccs1	0.9	15.4	15.7*	-1.7	-2.2	-5.1	17.8*
COc1ccccc1CNC(=O)/C=C/c1cc2c(cc1Br)OCO2	-1.4	8.0	1.1	-4.6	-2.1	-9.8	/
COc1ccc(CCNC(=O)C2CCN(C(=O)c3ccc(C(C)(C)C)cc3)CC2)cc1	4.0	5.1	-0.4	2.5	5.6	19.9	/
CC(C)C(=O)N(c1ccc2oc(=O)sc2c1)S(=O)(=O)c1ccccc1	-2.1	17.6	23.7*	0.8	-5.2	2.9	2.8
SMILES	Fam108B counter	GSTO1 counter	PAD4 inh	LYPLA1 counter	PME-1 inh	LYPLA2 counter	PAD4 confirm
O=C(OCn1ncc(Cl)c(Cl)c1=O)c1cccc(C(F)(F)F)c1	-10.9	21.3	31.6*	-8.4	-7.9	-17.9	20.4*
COc1ccccc1CNC(=O)COC(=O)c1ccc(C)c(S(=O)(=O)N2CCOCC2)c1	1.7	0.9	3.0	1.7	0.1	3.8	/
COc1cccc(N2C(=O)CC(Nc3ccc(N4CCOCC4)cc3)C2=O)c1 (stereo not given)	-5.2	6.6	31.1*	-1.0	4.8	3.4	2.3
CCCS(=O)(=O)c1cn2cccc(N)c2c1S(=O)(=O)CCC	4.6	14.9	18.2*	2.3	0.5	4.5	7.0
Nc1cc(-c2cccc([N+](=O)[O-])c2)[nH]n1	2.4	2.3	-1.9	3.0	-0.6	1.9	/
CCOC(=O)CNC(=O)c1sc(NC(=O)c2cccc(F)c2)nc1C	1.0	1.1	25.3*	0.2	-2.2	2.1	2.2
Cn1cnc2c(oc3ccccc32)c1=O	-0.3	-5.6	-1.1	-1.5	1.7	0.0	/
Cc1ccc(F)c(NC(=S)Nc2cccc3ccccc23)c1	-2.7	-0.7	18.2*	-2.2	6.2	-4.9	4.2
CC(C)c1ccc(N2C(=O)CSC23C(=O)N2CCCc4cccc3c42)cc1 (stereo not given)	-2.5	4.9	15.5*	0.6	3.8	2.0	19.6*
CC(C)Cn1c(N)c(C(=O)COC(=O)Cc2cccs2)c(=O)n(C)c1=O	-0.1	-0.2	46.5*	2.3	2.5	2.6	2.2
CCN(c1ccccc1)S(=O)(=O)c1cccc(C(=O)NCC2(N(C)C)CCCCC2)c1	/	/	-3.1	-2.1	0.2	0.4	/
COC(=O)c1ccccc1NC(=O)CSc1nc(O)c(-c2ccccc2)c(=O)[nH]1	4.3	1.8	16.8*	2.3	-0.4	3.7	16.9*
O=C1C(Cl)=C(N2CCCCC2)C(=O)N1c1ccccc1Cl	0.9	19.1	-2.4	-1.1	-5.6	2.1	/
CC(=O)N(c1ccc2oc(=O)sc2c1)S(=O)(=O)c1ccccc1	1.2	28.2	17.7*	2.5	-5.5	5.0	14.3
CC1CCCCN1S(=O)(=O)c1ccc(C(=O)Nc2ccccc2-c2nc3ccccc3s2)cc1 (stereo not given)	-0.8	0.7	3.4	1.3	3.6	2.1	/
CNC(=O)c1ccc(-n2cccn2)nc1	-1.6	-2.1	1.1	-4.5	-0.6	-6.2	/
Cc1ccc(S(=O)(=O)NC(=O)Nc2ccc(N(C)C)cc2)cc1	10.2	87.4*	27.7*	1.9	13.2	3.2	5.3
O=C(COc1ccccc1F)N1CCN(S(=O)(=O)/C=C/c2ccccc2)CC1	-3.9	-1.1	55.9*	-0.9	-3.9	12.5	-0.2
OCc1ccccc1SSc1ccccc1CO	-2.4	20.8	47.9*	2.2	-3.3	-0.8	41.5*
Cc1ccc(-c2nn(-c3ccccc3)cc2/C=C2\SC(=S)N(CC(=O)O)C2=O)cc1	-7.1	-4.3	14.8*	-0.7	2.6	-2.7	3.5
CCCCN1C(=O)C2(NNc3ccccc3O2)c2ccccc21 (stereo not given)	10.4	15.9	-4.8	-8.9	7.3	-6.1	/
